Sampled rows, rich in hits. Any-hit rate of the full collection: about 2.7%.
IP6K1 inh: Primary qHTS assay for small molecule inhibitors of Inositol hexaphosphate kinase 1 (IP6K1); Inositol hexakisphosphate kinase 1 (Homo sapiens), Q92551; IP6K1 kinase, ADP-Glo luminescence, 2 h; hits give low values; activity change, % (series mostly up to about 58 µM); hit rate 0.81% among 140,000; AID 1645851, 2021; in the data active = activity change below about -25%; also: % is scaled to controls: 0 for no effect and ±100 for the full control effect
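ADP-Glo luminescence measures ADP made by human IP6K1 during a 2 h RT reaction with ATP/IP6 (mix at 1.3 mM/130 uM); top library doses 57.5 and 19.1 uM final.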
KDM5B inhibitor: Primary screen for KDM5B Histone Demethylases FDH-coupled qHTS; Potency, µM (series often up to 57.7 µM), actives largely listed as inhibitors; Lysine-specific demethylase 5B (Homo sapiens), Q9UGL1; hit rate 2.6% among 220,000; KDM5B demethylase, FDH-coupled NADH fluorescence (FDH is formaldehyde dehydrogenase); AID 1347165, 2019; active = well fitted inhibition curve with a large enough effect; inconclusive = small, poorly fitted or top-dose-only effect; inactive = no such curve, though single readings can be large or run the other way; also: potency is read from the fitted curve at half-maximal effect; 0% is about no effect; nearly all actives have a fitted effect of over 70% in size
Target sequence (Q9UGL1 whole entry, looked up): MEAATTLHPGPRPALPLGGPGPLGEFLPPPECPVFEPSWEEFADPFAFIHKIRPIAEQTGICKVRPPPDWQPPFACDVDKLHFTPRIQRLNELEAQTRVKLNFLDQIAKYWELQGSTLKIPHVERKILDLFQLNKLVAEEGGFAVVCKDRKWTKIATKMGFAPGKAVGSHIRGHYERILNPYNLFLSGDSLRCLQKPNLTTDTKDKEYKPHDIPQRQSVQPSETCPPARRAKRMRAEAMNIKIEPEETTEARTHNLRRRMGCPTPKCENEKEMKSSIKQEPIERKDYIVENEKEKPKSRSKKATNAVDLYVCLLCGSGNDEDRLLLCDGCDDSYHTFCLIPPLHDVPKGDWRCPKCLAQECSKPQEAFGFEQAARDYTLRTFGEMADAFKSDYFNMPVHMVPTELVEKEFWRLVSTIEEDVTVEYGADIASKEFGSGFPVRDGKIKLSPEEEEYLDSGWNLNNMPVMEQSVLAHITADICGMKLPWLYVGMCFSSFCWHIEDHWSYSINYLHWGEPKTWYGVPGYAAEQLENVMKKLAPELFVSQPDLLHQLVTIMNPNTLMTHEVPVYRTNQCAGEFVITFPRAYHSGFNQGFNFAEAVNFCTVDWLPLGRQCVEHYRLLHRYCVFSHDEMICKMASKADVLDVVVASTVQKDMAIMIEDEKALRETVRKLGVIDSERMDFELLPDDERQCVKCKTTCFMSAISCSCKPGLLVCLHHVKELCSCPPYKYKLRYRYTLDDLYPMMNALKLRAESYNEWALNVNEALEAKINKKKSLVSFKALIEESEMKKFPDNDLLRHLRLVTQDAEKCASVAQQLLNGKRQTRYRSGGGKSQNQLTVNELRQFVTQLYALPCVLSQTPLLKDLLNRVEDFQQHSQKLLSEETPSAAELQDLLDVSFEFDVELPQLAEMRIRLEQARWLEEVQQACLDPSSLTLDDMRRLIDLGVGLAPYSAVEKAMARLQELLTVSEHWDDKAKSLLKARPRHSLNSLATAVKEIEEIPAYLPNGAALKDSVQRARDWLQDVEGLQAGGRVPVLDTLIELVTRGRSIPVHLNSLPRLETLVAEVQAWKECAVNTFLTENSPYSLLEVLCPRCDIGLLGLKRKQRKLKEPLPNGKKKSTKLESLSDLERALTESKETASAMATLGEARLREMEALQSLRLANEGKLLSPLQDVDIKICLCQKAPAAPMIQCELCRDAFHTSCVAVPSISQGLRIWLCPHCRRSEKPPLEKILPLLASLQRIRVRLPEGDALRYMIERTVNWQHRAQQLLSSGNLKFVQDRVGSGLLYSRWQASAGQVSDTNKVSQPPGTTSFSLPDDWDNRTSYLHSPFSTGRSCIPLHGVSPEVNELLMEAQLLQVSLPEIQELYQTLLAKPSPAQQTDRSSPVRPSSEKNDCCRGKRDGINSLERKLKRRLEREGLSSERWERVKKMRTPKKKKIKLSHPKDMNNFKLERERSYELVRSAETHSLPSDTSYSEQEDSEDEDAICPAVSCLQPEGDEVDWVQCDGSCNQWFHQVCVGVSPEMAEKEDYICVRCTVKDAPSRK
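Coupled FDH/NAD⁺ fluorescence readout. KDM5BΔAP 200 nM final; compound titration, 10 min RT preincubation; substrate mix 12.5 µM H3K4me3, 25 µM 2-OG, 50 µM Fe(II), 100 µM ascorbate, 0.25 mM NAD⁺, 0.25 U/mL FDH; ΔRFU over 30 min.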
The depositor's hits bear a star; i = inactive; ? = inconclusive; . = no result shown.

SMILES | IP6K1 inh | KDM5B inhibitor
Cc1cccc(-c2ncc(CN(C)Cc3cccc4ncccc34)cn2)c1 | -5.8 | i
CN(C)C(=O)c1ccc(-c2cnc3[nH]cc(CC(=O)N4CCOCC4)c3c2)cc1 | -8.0 | i
COCCCNC(=O)C1CCCN(Cc2ccncc2)CCC(=O)NCC1 (configuration not stated) | -5.4 | 25.1µM*
O=C(N[C@H]1CCN2C(=O)c3cc(-c4cccs4)ccc3NC(=O)[C@H]12)c1cccs1 | -5.8 | 31.6µM*
CC1(C)CC(NCCNC2CC(C)(C)NC(C)(C)C2)CC(C)(C)N1 | . | i
Cc1ccccc1C(=O)N[C@H]1[C@H](O)[C@H](O)C[C@@H]1c1ccc(N2CCOCC2)nc1 | 0.6 | 31.6µM*
CC(CCc1ccco1)NC(=O)c1ccccc1F (configuration not stated) | . | i
N#CC1=C(SCC(=O)Nc2ccc3ccccc3c2)NC(=O)CC1c1ccccc1F (configuration not stated) | . | i
Cc1oc(-c2ccccc2)nc1CC(=O)N1CCCC(C(F)(F)F)C1 (configuration not stated) | . | i
COCCNC(=O)c1cc(-c2ccc(OC)cc2)nc2c1c(C)nn2-c1ccccc1 | -3.7 | ?
CN1CCC(N2CC[C@H](c3nnc(-c4ccc(Cl)cc4)o3)C2)CC1 | 8.9 | ?
O=c1ccc(C(F)(F)F)cn1Cc1coc(-c2ccccc2)n1 | . | i
CC(=O)NC1(C)CCN(Cc2ccccc2-c2cccc(C(C)=O)c2)C1 (configuration not stated) | -8.0 | ?
COc1nc2c(c(=O)n(C)c(=O)n2C)n1Cc1ccc(Cl)cc1Cl | . | i
CN1CCN(c2ccc(-c3noc([C@@H]4CCCN4CCCc4ccccc4)n3)cn2)CC1 | 11.0 | 31.6µM*
Cc1nc(N)c(C(N)=O)[nH]1 | . | i
COc1ccccc1OCC(=O)NCc1cc(C)nc2ccccc12 | . | i
Cn1ncc2c(C(=O)NC3CC3)cc(-c3ccccc3F)nc21 | -8.5 | .
O=C(O)c1ccc(CN2Cc3[nH]cnc3C[C@H]2c2nc(-c3ccc(F)cc3)no2)cc1 | 11.7 | ?
CCOC(=O)CN1CCCC1c1ccc(C(=O)NCCn2ccnc2)s1 (configuration not stated) | 12.9 | 28.2µM*
COCCNC(=O)C[C@@H]1c2nc(-c3ccccc3)sc2C[C@@H]2[C@](C)(CO)[C@H](O)CC[C@]21C | -13.3 | 28.2µM*
CN1CCOc2c(C(=O)NCCC(N)=O)cc(-c3ccccc3OC(F)(F)F)cc21 | -14.0 | 39.8µM*
CCOC(=O)c1c(C)[nH]c(C(=O)OC(C)C(N)=O)c1C (configuration not stated) | . | i
COCCNC(=O)c1cc(-c2cccc3[nH]ccc23)cc2ncn(C)c12 | 7.2 | ?
CN1C[C@@H](NC(=O)c2ccc(C(C)(C)C)cc2)C[C@H]1c1nc(-c2ccc3c(c2)OCO3)no1 | -3.7 | 35.5µM*
SMILES | IP6K1 inh | KDM5B inhibitor
CCN(c1ccc(NC(=O)CCc2ccccc2)cc1)C(C)C | . | i
Cc1cc(C)nc(CNC(=O)c2ccc3nc(-c4ccc(F)cc4)cn3c2)n1 | 1.7 | 28.2µM*
COc1ccccc1-c1cc(C(=O)NCCc2ccc(Cl)cc2)c2cnn(C)c2n1 | -10.1 | 79.4µM*
COc1ccc(Nc2nc3ccccc3nc2NS(=O)(=O)c2cccc(Cl)c2)cc1OC | . | i
CCOc1ccc(/C=C/c2nc3ccccc3n2S(=O)(=O)c2cccc(Cl)c2)cc1 | -31.1* | i
CN(C)c1ccc(C(=O)NC2CCN(c3cc(-c4cccs4)[nH]n3)C2)cc1 (configuration not stated) | 0.0 | ?
O=C(NCc1nnc2ccc(-c3ccccc3)nn12)c1ccc(Cl)s1 | -6.1 | 22.4µM*
Cc1cc(C)c([S+](=O)([O-])c2nnn3c2nc(NC2CC2)c2ccccc23)c(C)c1 | 12.9 | i
O=C(NCCc1ccc(F)cc1)c1cc(-c2cccc(C(F)(F)F)c2)c2nncn2n1 | -4.3 | .
CC(C)NC(=O)N[C@H]1CCN2C(=O)c3cc(/C=C/c4ccccc4)ccc3NC(=O)[C@H]12 | -9.3 | 35.5µM*
O=C1COc2ccc(-c3ccccc3)nc2CN1 | -11.1 | i
O=S(=O)(CCCCC(Cl)(Cl)Cl)NCc1ccco1 | . | i
Nc1nccnc1C(=O)Nc1ccc(SCc2cccnc2)cc1 | . | i
Nc1nc(N)c(S(=O)(=O)c2ccccc2)c(Nc2ccccc2)n1 | -2.2 | i
COc1ccccc1C(C)NC(=O)CSC(C)c1ccccc1 (configuration not stated) | . | i
CC(C)N1CC[C@H](c2nnc(-c3cccnc3)o2)C1 | 5.4 | ?
COc1cccc(CN2CCC[C@@H](O)[C@H](NC(=O)c3ccc(OCc4ccccc4)cc3)C2)c1 | -0.6 | i
CN1CCCN(C(=O)CCC[C@@H]2[C@H]3CCCN4CCC[C@@H](CN2Cc2cccnc2)[C@@H]34)CC1 | -6.6 | 22.4µM*
CNc1ncccc1C(=O)N[C@H](c1cccs1)C1CC(O)C1 (some centres not stated) | 15.4 | 28.2µM*
C#CCN(C)C(=O)C[C@@H]1c2nc(-c3cccnc3)sc2C[C@@H]2[C@](C)(CO)[C@H](O)CC[C@]21C | 3.7 | 31.6µM*
CCCc1ccc(-c2nc(C3CCOC3)no2)cc1 (configuration not stated) | 22.3 | i
COc1ccc(Cc2nc3nccc(-c4ccccn4)n3n2)cc1 | -6.2 | ?
CCOC(=O)C(C#N)C(N)=O (configuration not stated) | . | i
O=C(Nc1ccccc1)[C@@H]1OCC(=O)N(C2CC2)[C@H]1c1ccccc1 | -8.6 | .
CCN(CC)c1ccc(S(N)(=O)=O)cc1N | . | i
SMILES | IP6K1 inh | KDM5B inhibitor
O=C(N[C@@H]1C[C@H](Cn2cc(CN3CCS(=O)(=O)CC3)nn2)[C@@H](O)[C@H]1O)c1cncnc1 | 8.0 | 14.1µM*
CSCC(=O)N[C@H]1CCN2C(=O)c3cc(-c4ccsc4)ccc3NC(=O)[C@H]12 | 11.3 | ?
CN1Cc2cccn2CC1CNC(=O)c1cccs1 (configuration not stated) | -5.1 | 20µM*
COc1ccc(-c2nnc3ccc(NC4CCCCC4)nn23)nc1 | 5.3 | 31.6µM*
CN(C)c1ccc(-c2nnc([C@H]3CCN(C4CCC4)C3)o2)cc1 | -2.9 | 28.2µM*
O=C(c1cc(-c2ccccc2F)cc2c1OCCN2Cc1cccnc1)N1CCC1 | -4.0 | ?
O=C(NCc1ccc(N2CCOCC2)cc1)c1cccnc1N1CC2CC(C1)[C@H]1CCCC(=O)N1C2 (some centres not stated) | -1.3 | ?
Cc1c(NC(=O)CCSc2nc3c(=O)n(C)c(=O)n(C)c3n2C)cccc1C(F)(F)F | . | i
COCCNC(=O)c1nc(-c2ccc(OC)cc2)c2ccccn12 | -7.9 | 89.1µM*
COc1ccc(-c2ccc3nnc(CNC(=O)CCc4ccccc4)n3n2)cc1 | -8.4 | ?
CCOc1ccc(C(=O)N2CCN(c3ncccn3)CC2)cc1 | . | i
COC[C@@]12CN(c3ccccn3)C[C@@H]1C(C)(C)COc1ccc(OC)cc12 | 0.4 | .
Cc1ccc2nc([C@H]3CCN(Cc4ccccn4)C3)[nH]c2c1 | -1.8 | ?

Source: PubChem BioAssay (National Center for Advancing Translational Sciences (NCATS))
